Test results: the supplement of paper PMC9262897, “Low-cost anti-mycobacterial drug discovery using engineered E. coli” (Nature Communications, 2022)
Where a name gives a salt, the structure may show the parent alone. ± gives the standard deviation of the averaged measurements.

Tests used:
Test in all cases: growth (OD600 after 10 h); higher = more growth (less inhibition)
[1] = test system: E. coli TESEC Alr+ wild-type control; settings: compound 0.1 mM; raw OD600 reference: median of DMSO wells 0.241, cell-free background 0.041
Procedure: (§1)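 TESEC Mtb Alr E. coli, or the Alr+ wild-type control, in 384-well plates with Prestwick library compounds at 0.1 mM and 1% DMSO, across arabinose induction levels of 1E3 to 1E7 nM. Growth is read as OD600 after 10 h at 37 °C in triplicate biological replicates.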

E. coli TESEC Mtb Alr [2] = settings: compound 0.1 mM
Procedure: as §1

E. coli TESEC Mtb Asd = settings: compound 0.1 mM
Procedure: (§2)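 TESEC E. coli strains in which the native enzyme is deleted and replaced by arabinose-inducible Mtb Asd, DapB, CysH or TrpD, each grown in its selective medium. Strains were screened against the Prestwick library at 0.1 mM and 1% DMSO in 384-well format at low and high arabinose induction. Growth is read as OD600 after 10 h in triplicate.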

E. coli TESEC Mtb DapB = settings: compound 0.1 mM
Procedure: as §2

[3] = test system: E. coli TESEC Alr+ wild-type control; settings: compound 0.1 mM; raw OD600 reference: median of DMSO wells 0.49, cell-free background 0.052
Procedure: (§3)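 TESEC Mtb Alr E. coli (ΔaraC ΔtolC ΔentC Δalr ΔdadX, arabinose-inducible Mtb Alr) or the Alr+ wild-type control strain, grown in defined M9-fructose medium without D-alanine in 96-well plates with Prestwick library compounds at 0.1 mM and 1% DMSO. Low Alr induction is 0.1 µM arabinose and high induction is 10 mM arabinose.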

E. coli TESEC Mtb Alr [4] = settings: compound 0.1 mM; remark: listed apart in the source
Procedure: as §3

[5] = arabinose 1000 nM, raw OD600 reference: median of DMSO wells 0.294, cell-free background 0.041
[6] = arabinose 10000 nM, raw OD600 reference: median of DMSO wells 0.264, cell-free background 0.041
[7] = arabinose 100000 nM, raw OD600 reference: median of DMSO wells 0.201, cell-free background 0.041
[8] = arabinose 1000000 nM, raw OD600 reference: median of DMSO wells 0.193, cell-free background 0.041
[9] = arabinose 10000000 nM, raw OD600 reference: median of DMSO wells 0.146, cell-free background 0.041
[10] = arabinose induction (level): High, raw OD600 reference: median of DMSO wells 0.331, cell-free background 0.041
[11] = arabinose induction (level): Low, raw OD600 reference: median of DMSO wells 0.417, cell-free background 0.041
[12] = arabinose induction (level): High, raw OD600 reference: median of DMSO wells […], cell-free background 0.041
[13] = arabinose induction (level): Low, raw OD600 reference: median of DMSO wells 0.227, cell-free background 0.041
[14] = arabinose 100 nM, raw OD600 reference: median of DMSO wells 0.413, cell-free background 0.052
[15] = arabinose 10000000 nM, raw OD600 reference: median of DMSO wells […], cell-free background 0.052

SMILES	growth [1]	growth (E. coli TESEC Mtb Alr [2]; [5])	growth (E. coli TESEC Mtb Alr [2]; [6])	growth (E. coli TESEC Mtb Alr [2]; [7])	growth (E. coli TESEC Mtb Alr [2]; [8])	growth (E. coli TESEC Mtb Alr [2]; [9])	growth (E. coli TESEC Mtb Asd; [10])	growth (E. coli TESEC Mtb Asd; [11])	growth (E. coli TESEC Mtb DapB; [12])	growth (E. coli TESEC Mtb DapB; [13])	growth [3]	growth (E. coli TESEC Mtb Alr [4]; [14])	growth (E. coli TESEC Mtb Alr [4]; [15])
Cc1oncc1C(=O)Nc1ccc(C(F)(F)F)cc1 [Leflunomide]	0.139 ± 0.0056	0.149 ± 0.0026	0.1904 ± 0.0019	0.138 ± 0.0062	0.106 ± 0.0035	0.096 ± 0.00046	0.381 ± 0.085	0.327 ± 0.018	0.226 ± 0.028	0.255 ± 0.034	0.3131 ± 0.0014	0.364 ± 0.021	0.158 ± 0.027
CN1CCN2c3ncccc3Cc3ccccc3C2C1 (stereo not drawn) [Mirtazapine]	0.217 ± 0.0068	0.281 ± 0.0088	0.2774 ± 0.0027	0.225 ± 0.025	0.182 ± 0.021	0.162 ± 0.0043	0.261 ± 0.11	0.29 ± 0.013	0.212 ± 0.0063	0.249 ± 0.019	0.468 ± 0.035	0.414 ± 0.014	0.336 ± 0.014
NC(=O)c1cc[n+](CC2=C(C(=O)[O-])N3C(=O)[C@@H](NC(=O)[C@@H](c4ccccc4)S(=O)(=O)O)[C@H]3SC2)cc1 [Cefsulodin sodium salt]	0.257 ± 0.0041	0.309 ± 0.014	0.235 ± 0.007	0.228 ± 0.006	0.2032 ± 0.0015	0.145 ± 0.0069	0.33 ± 0.084	0.423 ± 0.028	0.211 ± 0.013	0.245 ± 0.015	0.636 ± 0.015	0.366 ± 0.012	0.356 ± 0.014
Cc1nnc(SCC2=C(C(=O)O)N3C(=O)[C@@H](NC(=O)Cn4cnnn4)[C@H]3SC2)s1 [Cefazolin sodium salt]	0.286 ± 0.013	0.3162 ± 0.0031	0.24 ± 0.0064	0.229 ± 0.0084	0.183 ± 0.0062	0.145 ± 0.0033	0.313 ± 0.07	0.428 ± 0.0098	0.192 ± 0.0067	0.237 ± 0.019	0.562 ± 0.098	0.328 ± 0.015	0.363 ± 0.0051
OCC(O)CN1CCN(c2ccccc2)CC1 (racemic) [Dropropizine (R,S)]	0.241 ± 0.0033	0.283 ± 0.018	0.255 ± 0.0087	0.228 ± 0.014	0.174 ± 0.0046	0.144 ± 0.0086	0.364 ± 0.032	0.424 ± 0.03	0.2 ± 0.025	0.248 ± 0.026	0.431 ± 0.04	0.404 ± 0.014	0.361 ± 0.022
CCN(CC)CCOC(=O)C1(c2ccc([N+](=O)[O-])cc2)CCCC1 [Nitrocaramiphen hydrochloride]	0.235 ± 0.015	0.281 ± 0.0086	0.253 ± 0.0047	0.148 ± 0.0071	0.147 ± 0.0043	0.137 ± 0.0018	0.205 ± 0.059	0.426 ± 0.0056	0.161 ± 0.01	0.18 ± 0.017	0.488 ± 0.054	0.412 ± 0.017	0.324 ± 0.03
CN(CCOc1ccc(CC2SC(=O)NC2=O)cc1)c1ccccn1 (stereo not drawn) [Rosiglitazone Hydrochloride]	0.142 ± 0.0027	0.177 ± 0.0057	0.168 ± 0.011	0.177 ± 0.0028	0.0847 ± 0.0029	0.112 ± 0.0041	0.184 ± 0.026	0.19 ± 0.023	0.177 ± 0.015	0.215 ± 0.028	0.327 ± 0.0092	0.266 ± 0.021	0.1 ± 0.016
CC=CC1=C(C(=O)O)N2C(=O)[C@@H](NC(=O)[C@H](N)c3ccc(O)cc3)[C@H]2SC1 [Cefprozil]	0.223 ± 0.0095	0.303 ± 0.0056	0.269 ± 0.016	0.184 ± 0.0039	0.194 ± 0.021	0.163 ± 0.0058	0.259 ± 0.048	0.417 ± 0.022	0.204 ± 0.0084	0.255 ± 0.039	0.543 ± 0.068	0.414 ± 0.017	0.374 ± 0.015
CC(=O)Nc1c(I)c(NC(C)=O)c(I)c(C(=O)O)c1I [Diatrizoic acid dihydrate]	0.234 ± 0.0051	0.285 ± 0.0023	0.255 ± 0.0056	0.191 ± 0.017	0.213 ± 0.0043	0.131 ± 0.01	0.297 ± 0.043	0.326 ± 0.053	0.197 ± 0.013	0.235 ± 0.023	0.537 ± 0.08	0.424 ± 0.011	0.348 ± 0.0074
CN(C)CCOC(c1ccc(Cl)cc1)c1ccccn1 (stereo not drawn) [Carbinoxamine maleate salt]	0.2081 ± 0.00038	0.297 ± 0.017	0.265 ± 0.006	0.196 ± 0.034	0.187 ± 0.018	0.13 ± 0.011	0.259 ± 0.023	0.44 ± 0.01	0.193 ± 0.01	0.23 ± 0.016	0.438 ± 0.022	0.393 ± 0.015	0.332 ± 0.021
CC[N+](CC)(CC)CCOc1cccc(OCC[N+](CC)(CC)CC)c1OCC[N+](CC)(CC)CC [Gallamine triethiodide]	0.245 ± 0.011	0.308 ± 0.014	0.2806 ± 0.0014	0.233 ± 0.017	0.191 ± 0.0068	0.1674 ± 0.00091	0.233 ± 0.013	0.368 ± 0.033	0.19 ± 0.011	0.251 ± 0.037	0.475 ± 0.062	0.4196 ± 0.0011	0.372 ± 0.017
CC(=O)Oc1ccccc1C(=O)Oc1ccccc1C(=O)O [Acetylsalicylsalicylic acid]	0.253 ± 0.0046	0.275 ± 0.0063	0.266 ± 0.016	0.203 ± 0.011	0.181 ± 0.0064	0.142 ± 0.0078	0.325 ± 0.1	0.421 ± 0.069	0.19 ± 0.014	0.209 ± 0.0043	0.449 ± 0.04	0.4179 ± 0.0027	0.352 ± 0.023
O=C1[C@H]2CCCC[C@H]2C(=O)N1CCCCN1CCN(c2nsc3ccccc23)CC1 [Perospirone]	0.131 ± 0.0041	0.225 ± 0.0052	0.257 ± 0.0052	0.146 ± 0.0072	0.103 ± 0.0012	0.1416 ± 0.00075	0.188 ± 0.026	0.369 ± 0.015	0.174 ± 0.013	0.241 ± 0.037	0.432 ± 0.016	0.419 ± 0.0096	0.29 ± 0.027
Clc1ccccc1CN1CCc2sccc2C1 [Ticlopidine hydrochloride]	0.0758 ± 0.011	0.0555 ± 0.015	0.0438 ± 0.0013	0.0705 ± 0.024	0.0437 ± 0.00091	0.0565 ± 0.0013	0.236 ± 0.03	0.323 ± 0.07	0.195 ± 0.0059	0.23 ± 0.029	0.429 ± 0.015	0.345 ± 0.085	0.06587 ± 0.00038
CN(C)CCC=C1c2ccccc2COc2ccccc21 [Doxepin hydrochloride]	0.199 ± 0.018	0.245 ± 0.0099	0.262 ± 0.011	0.178 ± 0.0063	0.134 ± 0.0022	0.144 ± 0.0036	0.186 ± 0.034	0.326 ± 0.032	0.169 ± 0.013	0.182 ± 0.013	0.472 ± 0.033	0.41 ± 0.0055	0.342 ± 0.046
CCn1cc(C(=O)O)c(=O)c2cc(F)c(N3CCNCC3)nc21 [Enoxacin]	0.0456 ± 0.0012	0.0427 ± 0.0002	0.03917 ± 0.00031	0.0439 ± 0.0015	0.0411 ± 0.0025	0.0452 ± 0.0001	0.0919 ± 0.024	0.0687 ± 0.0059	0.06527 ± 0.00061	0.061 ± 0.0086	0.05513 ± 0.00042	0.0588 ± 0.0019	0.05293 ± 0.00025
